Compound activity as filed in PubChem.
The list is not random: actives were taken first. Their share in the collection is about 2.2%.
M1 antag = human M1 muscarinic receptor antagonists, primary screen, CHO-K1 cells, Fluo-8 calcium fluorescence, 1536-well. Muscarinic acetylcholine receptor M1 (Homo sapiens), P11229. CHO-K1 hM1, ACh EC80 antagonist. inhibition, % at 3 µM. 1.3% of 360,000 active;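 active means percent inhibition above its own plate's cutoff, namely the mean of that plate's compound wells plus 3 SD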;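 further: peak over basal fluorescence ratio during 140 s after agonist addition; 0% = ACh EC80 plus DMSO and 100% = DMSO alone without agonist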
Target sequence (P11229 whole entry, looked up): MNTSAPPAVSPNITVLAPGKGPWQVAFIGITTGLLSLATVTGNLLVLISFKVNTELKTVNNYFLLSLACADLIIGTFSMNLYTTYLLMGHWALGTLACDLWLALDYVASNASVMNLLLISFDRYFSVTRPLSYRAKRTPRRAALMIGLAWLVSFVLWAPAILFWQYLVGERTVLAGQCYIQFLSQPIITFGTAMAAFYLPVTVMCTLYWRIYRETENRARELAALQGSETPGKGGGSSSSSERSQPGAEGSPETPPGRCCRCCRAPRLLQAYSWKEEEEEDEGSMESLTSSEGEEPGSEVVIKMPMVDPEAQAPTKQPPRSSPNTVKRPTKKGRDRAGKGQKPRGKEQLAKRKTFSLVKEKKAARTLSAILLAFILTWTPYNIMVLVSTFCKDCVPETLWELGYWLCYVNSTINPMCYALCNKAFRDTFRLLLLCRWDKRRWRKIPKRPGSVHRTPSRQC
CHRM4 agonist = human M4 muscarinic receptor agonists, primary screen, CHO-K1 cells, Fluo-8 calcium fluorescence | Muscarinic acetylcholine receptor M4 (Homo sapiens), P08173 | CHO-K1 hM4/Gqi5; vehicle 0%, full acetylcholine response 100% | activation, % at 3 µM | 0.14% of 360,000 active | AID 624127, 2012;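 active means activation above the run mean over all test wells plus 3 SD, cut at about 32% in these data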;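 further: peak over basal fluorescence ratio per well then scaled between controls; 0% = DMSO wells and 100% = acetylcholine at EC100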
CHRM4 PAM = human M4 muscarinic receptor positive allosteric modulators, primary screen, CHO-K1 cells, Fluo-8 calcium fluorescence | 0.4% of 360,000 active | Muscarinic acetylcholine receptor M4 (Homo sapiens), P08173 | CHO-K1 hM4/Gqi5, ACh EC20; 0% = ACh EC20, 100% = maximal ACh | AID 624126, 2012 | activation, % at 3 µM;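 active means activation above its plate's cutoff, the mean activation of sample wells plus 3 SD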
M1 ag = human M1 muscarinic receptor agonists, primary screen, Fluo-8 calcium fluorescence, CHO-K1 cells, HTS; 0.33% of 360,000 active; activation, % at 3 µM; AID 588814, 2011; CHO-K1 hM1, agonist mode; 0% DMSO, 100% acetylcholine EC100;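 active means activation above the run's mean compound activation plus 3 SD, cut at about 16% in these data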;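 further: peak over basal fluorescence ratio within a 140 s kinetic read after compound addition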
M4 antag = human M4 muscarinic receptor antagonists, primary screen, CHO cells, Fluo-8 calcium fluorescence | inhibition, % at 3 µM | Muscarinic acetylcholine receptor M4 (Homo sapiens), P08173 | CHO-hM4 cells, ACh EC80 | 0.73% of 360,000 active;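 active means inhibition above its plate's cutoff, the mean inhibition of sample wells plus 3 SD, cut at about 27% in these data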;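 further: 0% = acetylcholine EC80 with DMSO and 100% = DMSO without agonist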
CHRM1 PAM = human M1 muscarinic receptor positive allosteric modulators, primary screen, CHO-K1 cells, Fluo-8 calcium fluorescence, 1536-well; Muscarinic acetylcholine receptor M1 (Homo sapiens), P11229; activation, % at 3 µM; AID 588819, 2011; CHO-K1 hM1, ACh EC20; 0% = ACh EC20, 100% = maximal ACh; 0.088% of 360,000 active; in the data active means activation above about 19%, passing the limit was not always enough
The depositor's hits bear a star; ! = not confirmed by another sample.

SMILES	M1 antag	CHRM4 agonist	CHRM4 PAM	M1 ag	M4 antag	CHRM1 PAM
Cc1ccc(C2NC(=S)NC3=C2C(=O)CCC3)cc1 (stereo not given)	-14	1	0	-2	-3	11
Cc1cc(C[n+]2ncsc2N)c2ncccc2c1	6	1	-7	-4	-5	-5
Brc1cccc(-c2cnc3n2CCCCC3)c1	48*	6	-17	-4	-1	-19
O=C1CC(c2ccco2)Sc2nc3ccccc3n21 (stereo not given)	-10	1	4	2	0	6
O=C(NC(NNc1ccc([N+](=O)[O-])cc1)(C(F)(F)F)C(F)(F)F)c1ccc(Cl)cc1	34*	10	-10	2	3	-13
C[C@@H](CO)NC(=O)[C@H]1O[C@@H](n2cnc3c(N)ncnc32)[C@H](O)[C@@H]1O	-28	0	1	4	0	6
Cc1ccc(OCC(=O)NC2CCCCCC2)cc1C	-6	1	7	-6	-6	-10
CCN(CC)CCCn1c2c(c(SCC(=O)Nc3cc(OC)cc(OC)c3)nc1=O)CCC2	29*	-1	-10	-8	0	-16
CCOC(=O)C1=CCN(S(=O)(=O)c2ccccc2Cl)C1c1ccccc1 (stereo not given)	6	7	-11	-9	-6	-9
COc1cccc(NC(=S)NNC(=O)c2c([N+](=O)[O-])c(C)nn2C)c1	-11	1	34*	-2	4	12
CN1CCCc2cc3c(C(F)(F)F)cc(=O)oc3nc21	17	1	-3	-4	-1	-12
COc1ccc(C(CCNCc2ccc(N(C)C)cc2)C(C)C)cc1 (stereo not given)	39*	27	-52	-1	42*	-16
CCOC(=O)C1(CCc2ccccc2)CCN(Cc2ccc(C(=O)OC)cc2)CC1	-2	1	0	-4	-17	-4
Cc1cc(C)c2oc(C(=O)N3CCN(C)CC3)cc(=O)c2c1	-33	1	3	-2	-21	32*
O=C(Cn1nc(-c2ccccc2)ccc1=O)NCCN1CCN(c2cccc(Cl)c2)CC1	0	4	-11	-6	-4	-6
CCOc1ccc2nc(N(CCN(CC)CC)C(=O)c3ccc([N+](=O)[O-])cc3)sc2c1	44*	1	13	-7	13	-6
CCCCOc1ccccc1C(=O)NNC(=S)NC(=O)c1ccccc1[N+](=O)[O-]	-7	14	-5	19*	11	-2
COc1cc(C(C)=O)ccc1OCCCN1CCC(Cc2ccccc2)CC1	44*	1	-13	-1	26	-23
O=C(CC(C(=O)O)c1ccc(Cl)cc1)c1ccccc1 (stereo not given)	-6	0	3	-5	1	8
COc1cccc(/C=C/C(=O)OCC(=O)Nc2ccc3c(c2)OCCO3)c1	0	1	11	-5	-9	0
COc1ccccc1CNc1ccc([N+](=O)[O-])cc1C	17	13	-12	-9	3	-20
CCC(C)N(CCNC(=O)c1ccc2c(c1)NC(=O)c1ccccc1S2)C1CCCCC1 (stereo not given)	56*	10	-12	-3	24	-23
O=C1C(=C2CCCCC2)SC(=S)N1Cc1ccco1	29*	2	-15	-6	16	-20
Cc1ccc(C(=O)/C=C/c2cn(CC(O)CN3CCOCC3)c3ccccc23)cc1 (stereo not given)	2	11	-5	-6	-2	6
COc1ccccc1NC(=O)CSc1nnc2ccccn12	-12	0	15	6	-7	25*
SMILES	M1 antag	CHRM4 agonist	CHRM4 PAM	M1 ag	M4 antag	CHRM1 PAM
COc1ccc(C(=O)C2CCCN(C(=O)c3cccc(Cn4cccn4)c3)C2)cc1F (stereo not given)	-5	6	1	-1	-7	2
Cn1cccc1C(=O)OCC(=O)N1CC(=O)Nc2ccccc21	1	1	-4	-1	4	3
COC(=O)C(Cc1ccccc1)NC(=O)C12CC3CC(CC(C3)C1)C2 (stereo not given)	-5	0	22*	-3	-8	9
CCN(CC(=O)Nc1ccccc1C(F)(F)F)CC(=O)NC1CC1	-6	0	9	-1	-7	4
COc1ccc(-c2noc(C3CCCN(C(=O)c4ccccc4C)C3)n2)cc1 (stereo not given)	6	14	-6	0	3	4
CC1=C(C(=O)N(C)C)CC(CC(=O)NCCCCc2ccccc2)C(=O)N1CCCN1CCCC1=O (stereo not given)	-23	1	22*	5	-15	27*
COc1ccc(Nc2ccnc3ccccc23)cc1	-9	2	2	25*	-9	0
COc1cccc(N2CCN(C(=O)CC(C)(C)CC3=NS(=O)(=O)c4ccccc4N3)CC2)c1	28	26	-15	1	1	-25
O=C(COC(=O)/C=C/c1ccc(Cl)cc1Cl)NCCC1=CCCCC1	19	1	11	0	28*	-10
Cc1cccc(-c2nc(CSc3nc4c(c(=O)[nH]3)CCC4)c(C)o2)c1	-26	-2	20*	2	-22	18
CCOC(=O)c1cc(-c2cccs2)nc2onc(C)c12	-2	1	-1	-3	0	8
O=C(CS(=O)(=O)c1ccc2ccccc2c1)Nc1ccccc1Cl	-6	0	1	-2	1	2
COc1cc(/C=C2\SC(=S)N(NC(=O)c3cccnc3)C2=O)ccc1O	27*	4	-13	2	4	-7
CCc1ccc(CNC(=O)C2CCCN(c3nnc(C)c4c(C)n(-c5ccccc5)nc34)C2)cc1 (stereo not given)	49*	-1	-13	-13	14	-40
Cc1cc(C(c2ccc(O)cc2)c2cc(C)c(O)cc2C)c(C)cc1O	9	30	-7	42*	8	9
CCOc1ccc2oc(C(=O)NCC3CCCO3)c(C)c2c1 (stereo not given)	25*	2	2	-2	0	0
